tim23-1 inh – tim23-1 yeast growth inhibition; S. cerevisiae tim23-1 growth, BacTiter-Glo luminescence, 24 h; inhibition, % at 20 µM; 1.3% of 330,000 active; AID 463212;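 active = growth inhibition of the mutant yeast at or above 50%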;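 note: temperature-sensitive mutant grown at 25 °C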
SKKanGAS inh – blocks kanamycin growth of S. pyogenes SKKanGAS strain; BacTiter-Glo, 6 h; inhibition, % at 7.5 µM; 1.3% of 300,000 active; AID 1662;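 active = mean replicate score, as percent of positive control median, at least 50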;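 note: strain carries kanamycin resistance gene driven by streptokinase promoter and grows in 40 µg/ml kanamycin; loss of luminescence reflects streptokinase promoter inhibition or plain growth inhibition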
tim10-1 inh – growth inhibitors of tim10-1 mutant yeast; AID 463190; 2.2% of 330,000 active; inhibition, % at 20 µM; S. cerevisiae tim10-1 ts strain growth, BacTiter-Glo, 24 h;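 active = inhibition of at least 40%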;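 note: mutant grown at 25 °C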
NALP3 yeast inh – blocks the NALP3 inflammasome reconstituted in yeast | Yeast reconstituted NLRP3/ASC/caspase-1, beta-gal luminescence, 24 h | AID 2825 | 0.39% of 330,000 active | inhibition, % at 10 µM;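 active = inhibition of 50% or more; inactive = inhibition below 50%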
PfHsp90 set2 – reduces growth (ATP signal) of yeast expressing P. falciparum Hsp90; S. cerevisiae expressing PfHsp90, BacTiter-Glo ATP, 48 h; yeast lacking PDR1 and PDR3 efflux regulators; inhibition, % at 9.4 µM; 0.32% of 310,000 active;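 active = every replicate shows inhibition above about 80%, whatever the replicate mean, limit read from the data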
TIM10 inh – growth inhibitors of TIM10 yeast strain | S. cerevisiae TIM10 strain growth, BacTiter-Glo luminescence, 24 h | inhibition, % at 10 µM | 1.4% of 330,000 active | AID 463195;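 active = inhibition of 40% or more at the single tested concentration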;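 note: wild-type TIM10 isogenic control strain grown at permissive 25 °C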
Numbers stand for hits; – = inactive; ? = inconclusive; · = not tested or not shown. Shown are actives, neighbours in structure and some others; about 4.6% of the full set was active somewhere.

SMILES	tim23-1 inh	SKKanGAS inh	tim10-1 inh	NALP3 yeast inh	PfHsp90 set2	TIM10 inh
Cc1ccc(-c2nn(-c3ccccc3)cc2/C=C2\SC(=S)N(CC(=O)O)C2=O)cc1	–	55	–	–	–	–
O=C(O)C(c1ccccc1)N1C(=O)/C(=C\c2ccc(-c3ccc(Br)cc3)o2)SC1=S (configuration not stated)	–	109	–	–	–	–
Cn1ccnc1CC(O)(c1ccccc1)c1ccccc1	–	–	–	–	–	–
C=CCc1ccccc1OCC(O)CN(CC)CC (configuration not stated)	–	–	–	–	–	–
COc1cccc(/C=N/Nc2ccc([N+](=O)[O-])cn2)c1O	–	104	–	–	94	–
O=C(Nc1nnc(-c2ccc(Br)cc2)o1)c1cccc(N2C(=O)CCC2=O)c1	–	88	–	–	·	–
COc1cc(OC)cc(C(=O)Nc2nc(CC(=O)NCc3ccccc3OC)cs2)c1	–	62	–	–	·	–
CCN(Cc1ccccc1)C(=O)C1CCN(c2ncnc3c2nc2n3CCCCC2)CC1	–	–	–	–	–	–
c1ccc(-c2nc(C3CCCCC3)c3ccccc3n2)cc1	–	?	–	–	–	–
CCC(Sc1nc(-c2ccccc2)c(-c2ccccc2)[nH]1)C(=O)O (configuration not stated)	–	–	–	–	–	–
O=C(Nc1nnc(C2CC2)s1)c1cc(-c2ccccc2)nn1-c1ccccc1	–	73	–	–	–	–
N/C(=N\OC(=O)c1ccc2c(c1)OCO2)c1cccnc1	–	–	–	–	–	–
COc1cccc(-c2c(NC(=O)c3ccco3)oc3ccc(Cl)cc3c2=O)c1	–	–	–	–	–	–
O=C(Nc1nnc(-c2cccnc2)o1)c1cccc(Cl)c1	–	79	–	–	–	–
CCCCNc1c(-c2ccc(-c3ccc(C(C)=O)cc3)c(OC)c2)nc2cnccn12	–	64	–	–	–	–
CCOC(=O)[C@@H]1[C@H]2COc3ccccc3[C@@H]2N2C(=O)N(c3cccc(F)c3)C(=O)[C@]12C	–	–	–	–	–	–
CCCCNc1c(-c2ccc(OC)c(SC3CCCCC3)c2)nc2cc(C)ccn12	–	72	–	–	–	–
Cc1ccccc1CS(=O)(=O)c1cn(CC(=O)N2CCOCC2)c2ccccc12	–	–	–	–	–	–
CCC(C)Sc1ccc(-c2nc3cnccn3c2NC2CCCCC2)cc1 (configuration not stated)	–	93	–	–	–	–
CCN(CC(=O)Nc1c(F)cccc1F)C(=O)c1cccc(S(=O)(=O)N(C)c2ccccc2)c1	–	–	–	–	–	–
O=C(Nc1ccccc1)c1ccc(S(=O)(=O)N2CCCC2)cc1	–	–	–	–	–	–
COc1ccccc1NC(=O)C(=O)NNC(=O)COc1ccc2ccccc2c1	–	67	–	–	–	–
CCOC(=O)C1CCN(C(=O)c2cc3c(OC)c(OC)c(OC)cc3[nH]2)CC1	–	–	–	–	–	–
CN(C)c1ccc(NC(=O)CN2C(=O)c3ccccc3C2=O)cc1	–	–	–	–	–	–
O=[N+]([O-])c1cccc(C=NNc2ccc3ccccc3n2)c1O	·	·	·	·	137	·
SMILES	tim23-1 inh	SKKanGAS inh	tim10-1 inh	NALP3 yeast inh	PfHsp90 set2	TIM10 inh
O=C(NCCCN1CCOCC1)C(C(=O)NCCCN1CCOCC1)c1ncc(C(F)(F)F)cc1Cl	–	–	–	–	–	–
O=C(CN(Cc1ccc(F)cc1)C(=O)CCC(=O)Nc1nccs1)NCc1ccccc1	–	–	–	–	–	–
CC(Sc1ccccc1)C(=O)N1CCN(S(=O)(=O)c2ccc(Cl)cc2)CC1 (configuration not stated)	–	–	–	–	–	–
Cc1cccc(Cc2cnc(N3C(=N)SC(C)C3=O)s2)c1 (configuration not stated)	–	93	–	–	–	–
O=C(CSc1nnc(CNC(=O)c2ccc(F)cc2)o1)NCc1ccccc1Cl	–	51	–	–	–	–
Cc1cc(C(=O)OCC(=O)N(C)c2ccccc2)ccc1[N+](=O)[O-]	–	–	–	–	·	–
COc1ccccc1-c1coc2c(CN3CCOCC3)c(O)ccc2c1=O	–	–	–	–	–	–
O=C(CN1CCN(c2ncc(C(F)(F)F)cc2Cl)CC1)NCCNc1ncc(C(F)(F)F)cc1Cl	–	–	–	–	100	–
Cc1ccc(CN2C(=O)c3ccccc3NC2c2cc(Br)ccc2O)cc1 (configuration not stated)	–	104	–	–	–	–
CC(=O)c1ccc(NC(=O)CCNC(=O)c2ccccc2Cl)cc1	–	–	–	–	–	–
CC[C@@H](C)[C@H](CNC)NC[C@@H](Cc1cccc2ccccc12)NCCc1cccc(C(F)(F)F)c1	–	99	–	–	–	–
O=C(O)C(c1ccccc1)N1C(=O)/C(=C\c2ccc(-c3ccccc3Cl)o2)SC1=S (configuration not stated)	–	102	–	–	–	–
COc1ccc(Sc2nnc(Cc3ccccc3)c3ccccc23)cc1	–	–	–	–	–	–
CCCc1cc(=O)oc2cc(OCc3ccc(C(=O)O)cc3)ccc12	–	–	–	–	109	–
CCOc1ccc(Nc2nc(N3CCCCC3)nc(N3CCCCC3)n2)cc1	–	62	–	–	–	–
C=CCn1c(O)c(C2=c3ccccc3=NC2=O)c2ccccc21	–	–	–	–	110	–
CN(CC1CCCN(CCc2cccc(C(F)(F)F)c2)C1)C(=O)c1cc2ccccc2o1 (configuration not stated)	–	–	–	–	–	–
O=C(NCc1ccccn1)C(=O)NCC1OCCN1S(=O)(=O)c1ccc(F)cc1 (configuration not stated)	–	–	–	–	–	–
CCOc1ccc(NC(=S)Nc2cccnc2)cc1	–	–	–	–	·	–
COc1ccc(/C(N)=N/OC(=O)Cc2ccc(C)cc2)cc1OC	–	–	–	–	–	–
CCOC(=O)c1cc(CC)sc1NC(=O)c1ccc(N2C(=O)CCC2=O)cc1	–	55	–	–	–	–
COc1ccc(CNC(=O)Cc2csc(NC(=O)Nc3ccccc3OC)n2)cc1	–	55	–	–	–	–
COc1ccc(C2Oc3ccccc3C3=C2C(c2cccs2)n2ncnc2N3)cc1 (configuration not stated)	–	78	–	–	–	–
O=C(CSc1nc2ccccc2[nH]1)Nc1nc(-c2ccc(Br)cc2)cs1	–	–	–	–	–	–
C/C(=N\NC(=O)c1c(Cl)c(C)nn1C)c1cccc(NC(=O)c2cccc(F)c2)c1	–	55	–	–	–	–

Screening data (PubChem BioAssay)
